Results as given in PubChem BioAssay (NCATS).
“And” between values parts separate entries of the source, which are not always exact repeats. Equal values may be shown once. Records with an inconclusive call do not appear. The source made the active and inactive calls. Unless noted, the call rests on the fitted dose curve; in most records, active means well fitted curve in the direction sought with a large enough effect; inconclusive means small, poorly fitted or top-dose-only effect, or another doubt; inactive means no such curve, though single readings can be large; an effect the other way counts as inactive or inconclusive.

Legend:
[1] = target: Glucocorticoid receptor (Homo sapiens) (UniProt P04150); experiment: qHTS assay for small molecule agonists of glucocorticoid receptor signaling (AID 588532; active means well fitted curve in the direction sought with a large enough effect in the signal ratio, with a control signal flat; the % refers to the signal ratio;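 further: 100% = dexamethasone at 0.1 µM and 0% = DMSO only wells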); conditions: HeLa MMTV-bla, beta-lactamase ratio, agonist, 18 h; stronger effect = higher value; percent of dexamethasone control, DMSO zero
Sequence of Glucocorticoid receptor (Homo sapiens) (P04150 whole entry, looked up): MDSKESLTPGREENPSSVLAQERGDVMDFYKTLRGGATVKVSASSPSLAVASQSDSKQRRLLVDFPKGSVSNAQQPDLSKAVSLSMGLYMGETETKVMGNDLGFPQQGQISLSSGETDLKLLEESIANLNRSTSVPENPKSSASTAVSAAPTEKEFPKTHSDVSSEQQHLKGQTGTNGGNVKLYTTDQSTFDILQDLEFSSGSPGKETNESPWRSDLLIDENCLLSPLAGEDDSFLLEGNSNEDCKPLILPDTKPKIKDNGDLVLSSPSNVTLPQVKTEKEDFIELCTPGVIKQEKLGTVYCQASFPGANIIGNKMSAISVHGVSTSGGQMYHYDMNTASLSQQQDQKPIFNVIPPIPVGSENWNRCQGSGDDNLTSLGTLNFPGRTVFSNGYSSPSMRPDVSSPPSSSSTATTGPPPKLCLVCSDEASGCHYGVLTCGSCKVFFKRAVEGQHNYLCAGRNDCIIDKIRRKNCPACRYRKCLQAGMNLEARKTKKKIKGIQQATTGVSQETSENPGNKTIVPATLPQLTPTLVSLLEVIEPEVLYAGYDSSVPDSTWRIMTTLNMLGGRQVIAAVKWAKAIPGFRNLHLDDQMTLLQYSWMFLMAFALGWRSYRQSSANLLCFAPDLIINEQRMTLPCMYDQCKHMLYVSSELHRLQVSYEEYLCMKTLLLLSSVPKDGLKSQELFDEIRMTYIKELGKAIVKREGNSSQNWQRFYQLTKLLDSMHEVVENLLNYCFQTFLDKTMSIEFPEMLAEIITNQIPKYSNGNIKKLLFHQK
In short: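 Using MMTV-bla HeLa cells in medium with 1% stripped FBS and 25 mM HEPES, compounds were titrated and incubated overnight-length (18 h). Beta-lactamase cleavage of CCF4 was quantified by dual-emission fluorescence.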

[2] = target: Glucocorticoid receptor (Homo sapiens) (UniProt P04150); experiment: qHTS assay for small molecule antagonists of glucocorticoid receptor signaling (AID 588533; active means well fitted inhibition curve with a large enough effect in the signal ratio, with a control signal flat, not every such curve was filed as active; the % refers to the signal ratio;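 further: cells stimulated with 2 nM dexamethasone as agonist; on the % scale 0 is the no-effect control and ±100 the full control effect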); conditions: HeLa MMTV-bla, GRE beta-lactamase ratio, antagonist mode, 18 h; series mostly up to 76.8 µM
In short: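 Antagonist-mode qHTS: compound titrations added to GRE-bla HeLa cells, then dexamethasone 2 nM final; 18 h, 37 C. CCF4 FRET fluorescence normalized to dexamethasone and DMSO; IC50 from Hill fit.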

[3] = qHTS assay for small molecule antagonists of peroxisome proliferator-activated receptor delta signaling (AID 588535; active means well fitted inhibition curve with a large enough effect in the signal ratio, with a control signal flat, not every such curve was filed as active; the % refers to the signal ratio;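 on max response: cells co-treated with a PPAR-delta agonist as stimulator during compound exposure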); conditions: HEK293T PPARd-UAS-bla, beta-lactamase FRET ratio, 18 h; 460 nm channel
In short: (§1)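 Titrations were run on PPAR-delta-UAS-bla HEK293T cells in charcoal/dextran-stripped serum, incubated 18 h at 37 C. CCF4 fluorescence (460/530 nm) after 2 h RT; Hill equation yields IC50 and maximal response.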

[4] = target: Peroxisome proliferator-activated receptor delta (Homo sapiens) (UniProt Q03181); experiment: as above; conditions: HEK293T PPARd-UAS-bla, beta-lactamase FRET ratio, 18 h; series mostly up to 76.7 µM
In short: as §1

[5] = target: Peroxisome proliferator-activated receptor gamma (Homo sapiens) (UniProt P37231); experiment: qHTS assay for small molecule agonists of peroxisome proliferator-activated receptor gamma signaling (AID 588536; active means well fitted curve in the direction sought with a large enough effect in the signal ratio, with a control signal flat, not every such curve was filed as active; the % refers to the signal ratio;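 further: 0% = DMSO basal wells and 100% = rosiglitazone at 2 µM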); conditions: HEK293 PPARg-UAS-bla, beta-lactamase ratio, 16 h, percent of rosiglitazone response, DMSO as zero; series mostly up to 76.7 µM
Sequence of Peroxisome proliferator-activated receptor gamma (Homo sapiens) (P37231 whole entry, looked up): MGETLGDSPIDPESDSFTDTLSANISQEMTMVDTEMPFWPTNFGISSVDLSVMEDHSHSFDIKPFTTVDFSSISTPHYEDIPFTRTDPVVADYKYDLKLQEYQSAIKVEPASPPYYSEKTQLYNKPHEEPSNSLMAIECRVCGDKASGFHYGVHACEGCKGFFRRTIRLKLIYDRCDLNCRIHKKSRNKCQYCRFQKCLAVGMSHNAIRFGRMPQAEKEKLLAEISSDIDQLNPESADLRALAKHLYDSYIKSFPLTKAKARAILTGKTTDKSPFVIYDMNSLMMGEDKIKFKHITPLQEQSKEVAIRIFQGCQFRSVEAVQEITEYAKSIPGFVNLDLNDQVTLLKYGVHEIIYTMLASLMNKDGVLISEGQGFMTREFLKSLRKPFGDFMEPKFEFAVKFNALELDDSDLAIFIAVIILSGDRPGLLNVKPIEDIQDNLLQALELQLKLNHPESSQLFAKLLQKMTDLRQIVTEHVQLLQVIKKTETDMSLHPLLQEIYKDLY
In short: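 Beta-lactamase reporter read-out: CCF4 fluorescence (ex 405, em 460/530 nm) after 2 h at RT. HEK293 GeneBLAzer cells were treated for 16 h at 37 C. Hill fits gave EC50 and efficacy versus 2 uM rosiglitazone (100%) and DMSO (0%).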

[6] = target: Peroxisome proliferator-activated receptor gamma (Homo sapiens) (UniProt P37231); experiment: qHTS assay for small molecule antagonists of peroxisome proliferator-activated receptor gamma signaling (AID 588537; active means well fitted inhibition curve with a large enough effect in the signal ratio, with a control signal flat, not every such curve was filed as active; the % refers to the signal ratio;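 further: reporter cells co-stimulated with 50 nM rosiglitazone agonist during compound treatment; % of control where 0% means no effect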); conditions: HEK293 PPARg-UAS-bla, beta-lactamase ratio, antagonist mode; series mostly up to 76.8 µM
In short: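 Antagonist-mode β-lactamase reporter screen run as a titration series. HEK293 PPARγ-UAS-bla cells are stimulated with rosiglitazone (50 nM final) for 16 h, then CCF4 is read at 460/530 nm. Data are scaled between DMSO and rosiglitazone and fitted to the Hill equation.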

[7] = qHTS assay for small molecule agonists of retinoid X receptor alpha signaling (AID 588544); conditions: HEK293T RXRa-UAS-bla, beta-lactamase reporter, 18 h; 530 nm emission
[8] = target: Thyroid hormone receptor beta (Homo sapiens) (UniProt P10828); experiment: qHTS assay for small molecule agonists of thyroid hormone receptor beta signaling (AID 588545; calls by dose curve;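 further: 0% = DMSO only and 100% = 10 nM T3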); conditions: TR-UAS-bla GripTite HEK 293, beta-lactamase ratio, agonist mode, 18 h, percent of T3 response, DMSO as zero; series mostly up to 76.7 µM
Sequence of Thyroid hormone receptor beta (Homo sapiens) (P10828 whole entry, looked up): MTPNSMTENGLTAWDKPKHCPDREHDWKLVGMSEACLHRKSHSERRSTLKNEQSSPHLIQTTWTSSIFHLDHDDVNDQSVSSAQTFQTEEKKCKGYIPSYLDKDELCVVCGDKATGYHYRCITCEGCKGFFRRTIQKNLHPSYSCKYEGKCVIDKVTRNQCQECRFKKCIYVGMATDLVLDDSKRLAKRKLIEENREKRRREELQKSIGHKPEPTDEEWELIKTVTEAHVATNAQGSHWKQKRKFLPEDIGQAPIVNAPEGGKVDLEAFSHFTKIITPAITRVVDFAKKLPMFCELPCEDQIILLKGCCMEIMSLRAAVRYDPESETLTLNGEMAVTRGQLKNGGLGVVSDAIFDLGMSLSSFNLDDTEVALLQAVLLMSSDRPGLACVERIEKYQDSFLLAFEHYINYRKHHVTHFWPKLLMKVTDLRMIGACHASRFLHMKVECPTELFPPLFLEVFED
In short: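 Efficacy and EC50 values derive from Hill fits of qHTS titration data, normalized to 10 nM T3 and DMSO-only wells. HEK 293 reporter cells were stimulated for 18 hrs at 37 C, with beta-lactamase activity measured by CCF4 fluorescence.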

[9] = qHTS assay for small molecule antagonists of retinoid X receptor alpha signaling (AID 588546; active means well fitted inhibition curve with a large enough effect in the signal ratio, with a control signal flat, not every such curve was filed as active; the % refers to the signal ratio; further: potency means the concentration at half of the fitted maximal effect;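 on max response: cells stimulated with 9-cis-retinoic acid as agonist; on the % scale 0 is the no-effect control and ±100 the full control effect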); conditions: HEK293T RXRa-UAS-bla, beta-lactamase ratio, antagonist mode; measured here: W530 green channel, cytotoxicity proxy
In short: (§2)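 Beta-lactamase reporter inhibition, read as CCF4 fluorescence ratio (ex 405, em 460/530 nm) after 2 h at RT. HEK293T UAS-bla cells, 2500/well, were stimulated with 9-cis-RA at 500 or 100 nM final alongside test compound for 18 h at 37 C.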

[10] = target: Retinoic acid receptor RXR-alpha (Homo sapiens) (UniProt P19793); experiment: as above; conditions: HEK293T RXRa-UAS-bla, beta-lactamase ratio, antagonist mode
Sequence of Retinoic acid receptor RXR-alpha (Homo sapiens) (P19793 whole entry, looked up): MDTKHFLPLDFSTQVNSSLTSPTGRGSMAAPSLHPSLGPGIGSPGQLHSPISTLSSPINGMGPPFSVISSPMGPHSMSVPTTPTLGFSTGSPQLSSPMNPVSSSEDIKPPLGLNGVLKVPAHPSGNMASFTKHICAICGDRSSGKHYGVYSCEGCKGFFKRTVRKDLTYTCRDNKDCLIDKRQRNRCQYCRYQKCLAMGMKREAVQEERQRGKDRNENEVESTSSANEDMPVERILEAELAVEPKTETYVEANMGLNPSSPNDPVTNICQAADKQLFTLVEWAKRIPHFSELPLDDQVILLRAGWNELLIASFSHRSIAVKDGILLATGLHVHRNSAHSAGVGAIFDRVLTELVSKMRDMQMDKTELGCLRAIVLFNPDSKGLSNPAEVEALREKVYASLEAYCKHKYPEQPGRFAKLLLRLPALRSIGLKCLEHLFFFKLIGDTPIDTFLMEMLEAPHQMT
In short: as §2

[11] = target: Thyroid hormone receptor beta (Homo sapiens) (UniProt P10828); experiment: qHTS assay for small molecule antagonists of thyroid hormone receptor beta signaling (AID 588547; active means well fitted inhibition curve with a large enough effect in the signal ratio, with a control signal flat, not every such curve was filed as active; the % refers to the signal ratio;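 further: cells stimulated with 0.4 nM T3 agonist during compound exposure; on the % scale 0 is the no-effect control and ±100 the full control effect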); conditions: TR-UAS-bla HEK293, beta-lactamase ratio, antagonist mode, 18 h
In short: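 Inhibition of T3-driven (0.4nM final) beta-lactamase reporter activity was measured over 0.59 nM to 92 uM compound after 18 h at 37 C. The cells were GripTite HEK293 TR-UAS-bla in charcoal/dextran-stripped serum, with CCF4 ratio read-out and IC50 from Hill fits.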

[12] = target: Voltage-gated inwardly rectifying potassium channel KCNH2 (Homo sapiens) (UniProt Q12809); experiment: qHTS Assay for Small Molecule Inhibitors of the Human hERG Channel Activity (AID 588834); conditions: U2OS BacMam hERG, FluxOR thallium flux fluorescence; series mostly up to 46.1 µM;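 further: U2OS cells transduced with hERG by BacMam; top concentration of the series differs between compounds; on the % scale 0 is the no-effect control and ±100 the full control effect; lower thallium flux fluorescence means stronger hERG block; nearly all actives have a fitted effect of over 50% in size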
Sequence of Voltage-gated inwardly rectifying potassium channel KCNH2 (Homo sapiens) (Q12809 whole entry, looked up): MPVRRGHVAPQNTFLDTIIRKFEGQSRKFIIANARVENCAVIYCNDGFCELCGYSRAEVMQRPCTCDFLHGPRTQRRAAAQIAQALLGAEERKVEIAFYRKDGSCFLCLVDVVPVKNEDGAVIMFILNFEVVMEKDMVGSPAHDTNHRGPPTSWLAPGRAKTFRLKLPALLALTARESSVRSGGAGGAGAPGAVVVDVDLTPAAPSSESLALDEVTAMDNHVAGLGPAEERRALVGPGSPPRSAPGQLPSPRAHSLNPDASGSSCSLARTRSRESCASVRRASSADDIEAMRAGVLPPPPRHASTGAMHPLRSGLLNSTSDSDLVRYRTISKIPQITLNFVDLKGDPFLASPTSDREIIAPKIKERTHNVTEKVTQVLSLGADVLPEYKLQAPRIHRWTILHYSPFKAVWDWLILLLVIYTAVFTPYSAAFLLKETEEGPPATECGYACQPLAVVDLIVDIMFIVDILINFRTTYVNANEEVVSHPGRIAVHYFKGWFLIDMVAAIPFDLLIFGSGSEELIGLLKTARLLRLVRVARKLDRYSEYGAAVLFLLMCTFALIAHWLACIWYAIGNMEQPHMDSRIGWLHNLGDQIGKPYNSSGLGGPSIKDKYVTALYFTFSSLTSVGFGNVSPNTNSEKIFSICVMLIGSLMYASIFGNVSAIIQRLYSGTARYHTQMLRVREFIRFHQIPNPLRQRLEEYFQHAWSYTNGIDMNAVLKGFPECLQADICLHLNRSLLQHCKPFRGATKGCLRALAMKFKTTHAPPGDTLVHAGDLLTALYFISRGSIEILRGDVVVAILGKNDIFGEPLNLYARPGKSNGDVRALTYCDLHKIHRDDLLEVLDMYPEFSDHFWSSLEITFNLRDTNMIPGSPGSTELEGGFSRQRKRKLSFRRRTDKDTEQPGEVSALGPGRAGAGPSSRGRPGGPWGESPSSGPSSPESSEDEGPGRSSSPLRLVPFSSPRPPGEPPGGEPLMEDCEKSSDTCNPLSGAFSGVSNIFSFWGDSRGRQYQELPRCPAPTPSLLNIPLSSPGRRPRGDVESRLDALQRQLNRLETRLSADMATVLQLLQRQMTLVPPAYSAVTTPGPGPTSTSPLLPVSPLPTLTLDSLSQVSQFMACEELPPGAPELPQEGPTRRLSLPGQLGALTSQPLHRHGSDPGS
In short: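 Cells were infected with hERG-BacMam virus for 4 hrs at room temperature, grown overnight, then seeded at 2000/well. After dye loading and roughly 10 min compound treatment, thallium influx was triggered and fluorescence recorded.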

[13] = target: Luciferin 4-monooxygenase (Photinus pyralis) (UniProt P08659); experiment: Biochemical firefly luciferase enzyme assay for NPC (AID 624030); further: nearly all actives have a fitted effect of over 70% in size; further: potency means the concentration at half of the fitted maximal effect; conditions: purified P. pyralis luciferase, luminescence, 5 min; series mostly up to 58.6 µM
In short: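 Direct inhibition of firefly luciferase enzyme (10 nM final, 50 mM Tris Acetate) assessed by luminescence within 5 minutes. Percent activity scaled between DMSO and PTC124 positive control, with concentration-effect curves classified by fit quality and response.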

[14] = S16 Schwann cell viability assay (CellTiter-Glo assay) (AID 624031); conditions: S16 rat Schwann cells viability, 24 h; series mostly up to 57.5 µM;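 further: native untransfected S16 rat Schwann cells; plate controls were DMSO-treated cells for no effect and cell-free wells for full effect; nearly all actives have a fitted effect of over 70% in size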
In short: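 Counter-screen for cytotoxicity: parental S16 rat Schwann cells lacking the PMP22 reporters, treated 24 h with compound, viability from cellular ATP by CellTiter-Glo luminescence, normalized to DMSO (0%) and no-cell wells.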

[15] = S16 Schwann cell PMP22 intronic element firefly luciferase assay (AID 624032); conditions: S16 rat Schwann cells, PMP22 element FLuc, 24 h; series mostly up to 57.5 µM;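 further: plate controls were DMSO for no effect and PTC124 positive control mean for full effect; nearly all actives have a fitted effect of over 30% in size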
In short: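 Luciferase reporter of PMP22 intronic-element expression in stably transfected S16 rat Schwann cells, read by ONE-Glo luminescence after 24 h compound exposure at 37 C. Activity scaled between DMSO (0%) and positive-control PTC124; concentration-effect curves quality-classified.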

[16] = target: Glutaminase kidney isoform, mitochondrial (Homo sapiens) (UniProt O94925); experiment: qHTS for Inhibitors of Glutaminase (GLS): LOPAC Validation (AID 624146); conditions: glutaminase enzyme activity inhibition; series mostly up to 46.1 µM;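 further: glutamate product detected by oxidase and peroxidase coupled Amplex red fluorescence gain; on the % scale 0 is the no-effect control and ±100 the full control effect; nearly all actives have a fitted effect of over 60% in size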
Sequence of Glutaminase kidney isoform, mitochondrial (Homo sapiens) (O94925 whole entry, looked up, canonical isoform): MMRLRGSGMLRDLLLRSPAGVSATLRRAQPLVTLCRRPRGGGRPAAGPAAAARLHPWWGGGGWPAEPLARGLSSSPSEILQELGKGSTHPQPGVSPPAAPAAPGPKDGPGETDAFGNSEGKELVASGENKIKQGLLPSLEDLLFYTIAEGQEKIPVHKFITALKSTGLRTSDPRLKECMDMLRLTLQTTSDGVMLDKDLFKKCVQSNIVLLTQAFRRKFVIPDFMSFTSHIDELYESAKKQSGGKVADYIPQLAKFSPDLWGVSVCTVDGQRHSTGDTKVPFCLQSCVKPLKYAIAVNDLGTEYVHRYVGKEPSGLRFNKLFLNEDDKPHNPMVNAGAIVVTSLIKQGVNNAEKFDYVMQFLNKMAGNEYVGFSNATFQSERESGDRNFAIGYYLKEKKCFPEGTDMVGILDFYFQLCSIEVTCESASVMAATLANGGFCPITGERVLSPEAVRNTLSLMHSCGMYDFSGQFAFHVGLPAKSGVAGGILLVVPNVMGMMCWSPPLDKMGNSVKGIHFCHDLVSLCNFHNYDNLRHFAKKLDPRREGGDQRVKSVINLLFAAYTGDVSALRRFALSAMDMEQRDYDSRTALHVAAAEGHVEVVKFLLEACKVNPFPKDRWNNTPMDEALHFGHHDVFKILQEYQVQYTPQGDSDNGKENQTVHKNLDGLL
In short: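 Enzyme dispensed in phosphate buffer (45 mM, pH 8.2, 0.02% Tween-20), compounds pinned in, then 1 mM L-glutamine solution and the glutamate oxidase–HRP–Amplex Red mix added; fluorescence read immediately and again after 30 min at room temperature.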

[17] = target: Bile acid receptor (Homo sapiens) (UniProt Q96RI1); experiment: qHTS assay for small molecule antagonists of farnesoid X receptor signaling (AID 588526; calls by dose curve; further: potency means the concentration at half of the fitted maximal effect); conditions: HEK293T FXR-UAS-bla, beta-lactamase ratio, antagonist mode; series mostly up to 76.7 µM
Sequence of Bile acid receptor (Homo sapiens) (Q96RI1 whole entry, looked up): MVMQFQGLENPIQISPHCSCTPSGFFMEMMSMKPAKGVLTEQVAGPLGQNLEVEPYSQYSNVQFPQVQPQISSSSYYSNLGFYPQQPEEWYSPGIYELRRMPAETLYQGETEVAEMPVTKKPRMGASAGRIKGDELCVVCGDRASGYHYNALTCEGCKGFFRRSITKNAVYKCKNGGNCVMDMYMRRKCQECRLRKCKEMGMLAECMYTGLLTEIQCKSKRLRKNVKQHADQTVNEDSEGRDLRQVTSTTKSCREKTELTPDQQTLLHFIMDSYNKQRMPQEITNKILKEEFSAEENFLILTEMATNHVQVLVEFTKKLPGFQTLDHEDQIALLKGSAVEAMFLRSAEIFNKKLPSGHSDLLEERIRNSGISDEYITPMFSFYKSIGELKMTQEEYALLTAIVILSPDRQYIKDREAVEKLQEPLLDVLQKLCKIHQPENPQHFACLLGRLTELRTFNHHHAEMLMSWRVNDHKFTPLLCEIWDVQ
In short: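 Beta-lactamase reporter antagonist mode: HEK293T FXR-UAS-bla cells, titrated compound, CDCA stimulation, 16 h 37 C, CCF4 dye 2 h RT. Data normalized to CDCA 50 uM and DMSO; Hill-fit IC50.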

[18] = target: Vitamin D3 receptor (Homo sapiens) (UniProt P11473); experiment: qHTS assay for small molecule antagonists of vitamin D receptor signaling (AID 588541; calls by dose curve;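 further: receptor activated by calcitriol during compound treatment; on the % scale 0 is the no-effect control and ±100 the full control effect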); conditions: HEK293T VDR-UAS-bla, beta-lactamase ratio, antagonist mode; series mostly up to 76.7 µM
Sequence of Vitamin D3 receptor (Homo sapiens) (P11473 whole entry, looked up): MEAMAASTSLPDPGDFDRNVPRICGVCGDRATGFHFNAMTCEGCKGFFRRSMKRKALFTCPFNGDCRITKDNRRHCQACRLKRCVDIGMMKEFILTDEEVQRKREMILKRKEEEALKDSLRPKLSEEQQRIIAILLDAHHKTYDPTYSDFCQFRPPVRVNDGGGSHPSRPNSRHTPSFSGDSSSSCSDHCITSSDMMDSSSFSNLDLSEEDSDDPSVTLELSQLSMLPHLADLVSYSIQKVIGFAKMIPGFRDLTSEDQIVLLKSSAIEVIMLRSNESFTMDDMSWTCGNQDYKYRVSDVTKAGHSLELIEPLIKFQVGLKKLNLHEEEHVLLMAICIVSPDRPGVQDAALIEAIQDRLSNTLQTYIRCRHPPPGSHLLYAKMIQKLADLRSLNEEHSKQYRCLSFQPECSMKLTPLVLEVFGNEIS
In short: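 Antagonist-mode beta-lactamase reporter assay: HEK293T VDR-UAS-bla cells were exposed to titrated compound alongside 1-alpha,25-dihydroxyvitamin D3 at 3 nM final for 16 h. Values were normalized to the 50 nM agonist control and DMSO basal, with IC50 and efficacy from Hill equation fits.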

[19] = target: Vitamin D3 receptor (Homo sapiens) (UniProt P11473); experiment: qHTS assay for small molecule agonists of vitamin D receptor signaling (AID 588543; calls by dose curve;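 further: 0% = DMSO basal and 100% = reference agonist control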); conditions: HEK293T VDR-UAS-bla, beta-lactamase ratio, 16 h; series mostly up to 76.8 µM
In short: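 qHTS in agonist mode: compound titrations stimulate a VDR-driven β-lactamase reporter in HEK293T cells over 16 h at 37 °C. Response normalized to 50 nM 1α,25-dihydroxyvitamin D3 = 100%, DMSO = 0%; Hill fitting gives EC50 and maximal response.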

[20] = S16 Schwann cell PMP22 intronic element beta-lactamase assay (AID 624044; calls by dose curve; further: potency means the concentration at half of the fitted maximal effect; nearly all actives have a fitted effect of over 15% in size); conditions: S16 rat Schwann cells, PMP22 element beta-lactamase FRET, 24 h; series mostly up to 38.3 µM
In short: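 Beta-lactamase reporter under a PMP22 intronic regulatory element in stable S16 rat Schwann cells; 24 h compound exposure. 460 nm blue signal normalized between DMSO (0%) and potassium clavulanate, with 535 nm FRET tracking viability; curves classed by r2 and response.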

CC(C)Cc1ccc(C(C)C(=O)O)cc1 (stereo unspecified)
43%: max response [3]
27.4%: max response [7]
inactive: activation [1] -8.45% | Potency [2] | outcome [4] | outcome [5] | Potency [6] | outcome [8] | max response [10] -17.6% | activity change % (negative = inhibition) [11] -8.69% | Potency [12] | Potency [13] | Potency [14] | Potency [15] | Potency [16]
4.68%: max response [9]

Cc1cn([C@H]2C[C@H](N=[N+]=[N-])[C@@H](CO)O2)c(=O)[nH]c1=O
15.5% and -2.05%: max response [9]
16%: max response [3]
27.7% and 12.8%: max response [7]
inactive: Potency [17] | activation [1] -3.02% and 6.31% | Potency [2] | outcome [4] | outcome [5] | Potency [6] | outcome [18] | outcome [19] | outcome [8] | max response [10] 5.84% and -2.64% | activity change % (negative = inhibition) [11] 5.41% and 12% | Potency [12] | Potency [13] | Potency [16]

CC(C)C(=O)Nc1ccc([N+](=O)[O-])c(C(F)(F)F)c1
inactive: Potency [17] | outcome [5] | Potency [6] | outcome [8] | max response [10] -17.5% and 1.97% | activity change % (negative = inhibition) [11] -0.269% and 16% | Potency [12] | Potency [13] | Potency [16]
2.09% and 2.52%: max response [9]

O=c1[nH]cc(F)c(=O)[nH]1
-12.4%: max response [7]
-11.8%: max response [9]
inactive: Potency [2] | outcome [18] | outcome [19] | max response [10] 17.9% | Potency [12] | Potency [13] | Potency [16]

Nc1c2c(nc3ccccc13)CCCC2
inactive: outcome [5] | outcome [8] | max response [10] -6.99% | activity change % (negative = inhibition) [11] -14.9% | Potency [13] | Potency [16]
12.8%: max response [9]

O=c1c(-c2ccc(O)cc2)coc2cc(O)cc(O)c12
active: Potency [17] 25.1 µM | Potency [10] 35.5 µM | Potency [13] 9.07 µM | Potency [20] 25.1 µM
18.6%: max response [9]
inactive: activation [1] -14.7% and -3.51% | outcome [18] | outcome [19] | outcome [8] | activity change % (negative = inhibition) [11] -35.3% | Potency [12] | Potency [15] | Potency [16]
